Results from the supplement of paper PMC10600219.
Structures can show the parent of a compound that is named as a salt. Whole data set: some 2,800 compounds, median “cell viability relative to vehicle” near 1.1, cut for the lowest 2% near 0.19. Only a selection was taken, and the lowest values are over-represented in it overall.

System: NCI-H2228 parental
Assay: cell viability relative to vehicle (fraction of vehicle); NCI-H2228 is an ALK-positive lung cancer line and DTP means drug-tolerant persister; higher = less growth inhibition
Settings: 100 nM; treatment time 6 days
In short: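 The 3114-agent TargetMol anti-cancer compound library was tested at 100 nM for 6 days on parental NCI-H2228 cells and on persister cells derived with 1000 nM of a targeted drug for 13 days. ATP readout by the CellTiter-Glo 3D Cell Viability Assay gave cell viability relative to DMSO vehicle-treated cells.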

Compared with `FC(F)(F)c1ccccc1-c1nc(NCc2cccs2)c2ccccc2n1`, `CCN(CC)CCOc1ccc(Nc2nc(-c3ccccc3NC(=O)CCN3CCN(C)CC3)nc3ccccc23)cc1` is higher in cell viability: 1.04 for the first, 1.15 for the second.

Compared with `CC(CCc1ccccn1)(CCc1ccccn1)C(=O)c1ccccc1` [JAK2 Inhibitor V], `C[C@H](NC(=O)CNC(=O)c1cccc(Cl)c1)c1ccccc1` is higher in cell viability: 1.08 for the first, 1.09 for the second.

First: COc1cc2ncnc(Nc3ccc(Oc4ccccc4)cc3C)c2cc1OC
Second: COc1cc(OCc2cccc(-c3ccccc3)c2C)cc(OC)c1CN1CCCC[C@H]1C(=O)O [PD-1/PD-L1 inhibitor 1]
The cell viability of the first is lower: 0.96 for the first, 1.09 for the second.

First: CCc1ccc(-c2nc(CSCC(=O)NCCc3ccccc3)c(C)o2)cc1
Second: COc1ccc(C[C@H](NC(=O)[C@H](C)NC(=O)CN2CCOCC2)C(=O)N[C@@H](Cc2ccccc2)C(=O)C2(C)CO2)cc1 (stereo in doubt)
The cell viability of the first is higher: 1.1 for the first, 0.878 for the second.

Compared with `COc1cc(N(C)C)cc(CN(C)CCc2ccc([N+](=O)[O-])cc2)c1O` [CDC25 Phosphatase Inhibitor I], `COc1nccnc1NS(=O)(=O)c1ccc(NC(=O)/C=C/c2ccc([N+](=O)[O-])s2)cc1` [Necrosulfonamide] is higher in cell viability: 1.05 for the first, 1.13 for the second.

First: O=C(O[C@@H]1Cc2c(O)cc(O)cc2O[C@H]1c1cc(O)c(O)c(O)c1)c1cc(O)c(O)c(O)c1 [(-)-Gallocatechin gallate]
Second: COc1ccc(-c2cc(=O)c3c(O)cc(O[C@@H]4O[C@H](CO[C@@H]5O[C@@H](C)[C@H](O)[C@@H](O)[C@H]5O)[C@@H](O)[C@H](O)[C@H]4O)cc3o2)cc1 [Linarin]
The cell viability of the first is higher: 1.07 for the first, 1.02 for the second.

Compared with `O=C1NCCSc2c1sc1ccc(O)cc21`, `CCn1cc(-c2cccc(C(F)(F)F)c2)c2sc(C(=N)NC3CCS(=O)(=O)CC3)cc2c1=O` is higher in cell viability: 1.05 for the first, 1.1 for the second.

First: Cc1csc(-c2nnc(Nc3ccc(Oc4ncccc4-c4ccnc(N)n4)cc3)c3ccccc23)c1
Second: Nc1nccc(Oc2ccc3c(C(=O)Nc4cccc(C(F)(F)F)c4)cccc3c2)n1
The cell viability of the first is lower: 0.143 for the first, 1.15 for the second.

First: C[C@@H]1CCCCCCCCCCCCC(=O)C1 [Muscone]
Second: C=C1CCC[C@]2(C)C[C@]3(O)OC(=O)C(C)=C3C[C@@H]12 [Atractylenolide III]
The cell viability of the first is higher: 1.13 for the first, 1.1 for the second.

Compared with `COC[C@H](NC(=O)c1cnc(C)s1)C(=O)N[C@@H](COC)C(=O)N[C@@H](Cc1ccccc1)C(=O)[C@@]1(C)CO1` [Oprozomib], `CC(C)C[C@H](NC(=O)[C@H](CCc1ccccc1)NC(=O)CN1CCOCC1)C(=O)N[C@@H](Cc1ccccc1)C(=O)N[C@@H](CC(C)C)C(=O)[C@@]1(C)CO1` [Carfilzomib] is lower in cell viability: 0.176 for the first, 0.0349 for the second.

First: CC(NC(=O)C(Cc1ccccc1)NC(=O)OCc1ccccc1)C(=O)CF (centres undefined)
Second: CC(C)C[C@H](NC(=O)[C@H](Cc1ccccc1)NC(=O)c1cnccn1)B(O)O [Bortezomib]
The cell viability of the first is higher: 1.1 for the first, 0.067 for the second.

Going from `CC(=O)NC(Cc1ccccc1)C(=O)O` (centres undefined) [Afalanine] to `CC(C)C[C@H](NC(=O)[C@@H](O)[C@H](N)Cc1ccccc1)C(=O)O` [Ubenimex], the cell viability rises from 1.04 to 1.08.

First: Cn1c(=O)c(Oc2ccc(F)cc2F)cc2cnc(NC(CCO)CCO)nc21 [Pamapimod]
Second: CC(C)Oc1ccc(C(=O)N[C@H](CNC(=O)CN(C)C)Cc2ccc(-c3cn4cccc([C@H](C)O)c4n3)cc2)cc1Cl
The cell viability of the first is higher: 1.05 for the first, 0.15 for the second.

Compared with `C[C@@H]1CC[C@@]2(NC1)O[C@H]1C[C@H]3[C@@H]4CC=C5C[C@@H](O[C@@H]6O[C@H](CO)[C@H](O)[C@H](O[C@@H]7O[C@H](CO)[C@@H](O)[C@H](O)[C@H]7O)[C@H]6O[C@@H]6O[C@@H](C)[C@H](O)[C@@H](O)[C@H]6O)CC[C@]5(C)[C@H]4CC[C@]3(C)[C@H]1[C@@H]2C` [Solasonine], `CC(=O)OC(CC(C)C1=C2C[C@H](O)C3[C@@]4(C)CCC(=O)C(C)(C)C4CC[C@]3(C)[C@@]2(C)CC1)C1OC1(C)C` (some centres undefined) [Alisol B 23-acetate] is lower in cell viability: 1.1 for the first, 0.99 for the second.

First: Cn1cc(-c2cc3c(N4CCN(c5ncc([C@@](C)(N)c6ccc(F)cc6)cn5)CC4)ncnn3c2)cn1 [Avapritinib]
Second: Nc1n[nH]c2cc(-c3ccc(=O)n(Cc4cccc(Cl)c4)c3)ccc12
The cell viability of the first is lower: 0.846 for the first, 1 for the second.

First: CCCC(C)NC(=O)c1ccc(Cl)c(Cl)c1 (centres undefined)
Second: CC(C)C[C@H](NC(=O)CNC(=O)c1cc(Cl)ccc1Cl)B(O)O [Ixazomib]
The cell viability of the first is higher: 1.06 for the first, 0.121 for the second.

Going from `CC(C)C[C@H](NC(=O)CNC(=O)c1cc(Cl)ccc1Cl)B1OC(=O)C(CC(=O)O)(CC(=O)O)O1` to `CC(C)C[C@H](NC(=O)[C@@H](O)[C@H](N)Cc1ccccc1)C(=O)O` [Bestatin hydrochloride], the cell viability rises from 0.106 to 1.16.

Going from `CCNC(=O)Nc1ccc(-c2nc(N3CCOC[C@@H]3C)c3c(n2)C(C)(C)S(=O)(=O)C3)cc1` to `Nc1nc(=O)c2c([nH]1)NC[C@H](CNc1ccc(C(=O)N[C@@H](CCC(=O)O)C(=O)O)cc1)N2C=O` [Calcium Levofolinate], the cell viability rises from 0.547 to 1.15.

Going from `CCn1nc(C2CCN(C(=O)CCO)CC2)nc1-c1cnc(N)c(-c2nnc(C(C)(C)C)o2)n1` to `O=C(COCC(=O)N1CCN(C(c2ccccc2)c2ccccc2)CC1)Nc1ccc(Cl)cc1C(=O)O` [TM5275 sodium], the cell viability falls from 1.04 to 0.996.

Compared with `Cc1cc(-n2cccc2)c(S(C)(=O)=O)cc1C(=O)N=C(N)N` [Eniporide], `CC(C)S(=O)(=O)c1ccc2nccc(Nc3ccc4scnc4c3)c2c1` is lower in cell viability: 1.24 for the first, 1.08 for the second.

Compared with `NCCC(=O)O` [beta-Alanine], `NC(=O)c1[nH]cnc1N` [4-Amino-5-imidazolecarboxamide] is lower in cell viability: 1.24 for the first, 1.23 for the second.

Going from `Nc1nc2[nH]cc(CCc3ccc(C(=O)N[C@@H](CCC(=O)O)C(=O)O)cc3)c2c(=O)[nH]1` [Pemetrexed Disodium Hydrate] to `Cc1ccc2nc(N)[nH]c(=O)c2c1Sc1ccncc1` [Nolatrexed], the cell viability rises from 0.187 to 1.04.

First: COc1c2c(cc3c1-c1c(cc4c(c1OC)OCO4)C[C@H](C)[C@H](C)C3)OCO2 [Schisandrin C]
Second: N#CC(=Cc1cc(Cl)cc(Cl)c1)c1cccnc1
The cell viability of the first is lower: 0.951 for the first, 1.14 for the second.

Going from `CC(C)c1nc(CN(C)C(=O)N[C@@H](CCN2CCOCC2)C(=O)N[C@H](CC[C@H](Cc2ccccc2)NC(=O)OCc2cncs2)Cc2ccccc2)cs1` [Cobicistat] to `CNC(=O)[C@H](Cc1ccccc1)NC(=O)[C@H](CC(C)C)[C@H](CSc1cccs1)C(=O)NO` [Batimastat], the cell viability falls from 1.14 to 1.08.

In the case of `CC(C)C[C@H](NC(=O)[C@@H](NC(=O)c1cccc(-c2ccccc2)n1)[C@@H](C)O)B(O)O` [Delanzomib], the cell viability is reported as 0.096.
